According to PubChem BioAssay (NCATS):
Values without a mark were called inactive. Inconclusive results are not listed. A call without a number means that no potency is given here. The source made the active and inactive calls. Calls follow the shape of the dose curve; as a rule, active = well fitted curve in the direction sought with a large enough effect; inconclusive = small, poorly fitted or top-dose-only effect, or another doubt; inactive = no such curve, though single readings can be large; an effect the other way counts as inactive or inconclusive.

Legend:
[1] = target: Cytochrome P450 2D6 (Homo sapiens) (UniProt P10635); assay: qHTS Assay for Inhibitors and Substrates of Cytochrome P450 2D6 (AID 891); also: potency is read from the fitted curve at half-maximal effect; nearly all actives have a fitted effect of over 60% in size
Cytochrome P450 2D6 (Homo sapiens), sequence (P10635 whole entry, looked up): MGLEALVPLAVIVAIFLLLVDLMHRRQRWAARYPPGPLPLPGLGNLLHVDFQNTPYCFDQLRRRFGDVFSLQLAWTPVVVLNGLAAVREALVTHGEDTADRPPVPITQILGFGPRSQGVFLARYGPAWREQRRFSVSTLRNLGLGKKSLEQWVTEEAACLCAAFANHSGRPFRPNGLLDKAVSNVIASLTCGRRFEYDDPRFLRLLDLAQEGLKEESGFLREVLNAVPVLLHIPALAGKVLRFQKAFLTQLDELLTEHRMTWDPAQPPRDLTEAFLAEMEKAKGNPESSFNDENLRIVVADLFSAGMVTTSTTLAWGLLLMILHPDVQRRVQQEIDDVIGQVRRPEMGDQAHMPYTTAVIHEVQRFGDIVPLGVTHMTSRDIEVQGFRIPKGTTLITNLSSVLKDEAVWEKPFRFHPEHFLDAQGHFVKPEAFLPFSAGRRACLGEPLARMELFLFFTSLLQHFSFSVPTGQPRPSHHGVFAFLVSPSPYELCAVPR
Summary of the method: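 Luminescent read-out of luciferin formed by 5 nM human CYP2D6 demethylating 30 uM Luciferin-ME EGE (Km level) over 60 min at room temperature after NADPH regeneration addition. Data normalized to full inhibition by 1.43 uM quinidine.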

[2] = target: ATP-dependent 6-phosphofructokinase (Trypanosoma brucei brucei) (UniProt O15648); assay: qHTS Assay to Find Inhibitors of T. brucei phosphofructokinase: hit validation (AID 492961);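 also: luminescence reports ADP formed as PFK phosphorylates fructose-6-phosphate with ATP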
ATP-dependent 6-phosphofructokinase (Trypanosoma brucei brucei), sequence (O15648 whole entry, looked up): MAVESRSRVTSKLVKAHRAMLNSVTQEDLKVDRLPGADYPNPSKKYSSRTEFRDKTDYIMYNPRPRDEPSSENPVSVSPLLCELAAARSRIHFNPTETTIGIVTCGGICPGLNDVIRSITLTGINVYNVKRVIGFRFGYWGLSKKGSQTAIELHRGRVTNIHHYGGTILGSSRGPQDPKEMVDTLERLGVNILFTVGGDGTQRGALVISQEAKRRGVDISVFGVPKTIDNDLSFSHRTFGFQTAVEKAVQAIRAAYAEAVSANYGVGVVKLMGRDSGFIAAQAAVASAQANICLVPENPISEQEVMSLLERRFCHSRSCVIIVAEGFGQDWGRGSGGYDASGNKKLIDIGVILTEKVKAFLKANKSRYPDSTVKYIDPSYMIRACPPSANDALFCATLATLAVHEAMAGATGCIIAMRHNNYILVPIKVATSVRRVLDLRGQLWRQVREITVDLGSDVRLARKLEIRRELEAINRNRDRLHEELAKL
Summary of the method: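 Measures ADP output of PFK (1.25 nM) at 0.1 mM ATP, 0.5 mM F6P, pH 8.0 TEA buffer with 5 mM MgCl2. No-enzyme wells define full inhibition; uninhibited enzyme wells define zero.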

[3] = S16 Schwann cell PMP22 intronic element firefly luciferase assay (AID 624032); also: nearly all actives have a fitted effect of over 30% in size
Summary of the method: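 Luciferase reporter of PMP22 intronic-element expression in stably transfected S16 rat Schwann cells, read by ONE-Glo luminescence after 24 h compound exposure at 37 C. Activity scaled between DMSO (0%) and positive-control PTC124; concentration-effect curves quality-classified.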

[4] = test system: CP211; assay: qHTS profiling for inhibitors of Plasmodium falciparum proliferation (AID 504749); also: nearly all actives have a fitted effect of over 60% in size; also: potency is read from the fitted curve at half-maximal effect; conditions: P. falciparum in erythrocytes, SYBR Green DNA, 72 h; series mostly up to 12.8 µM
Summary of the method: (§1)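 In a 72 h erythrocytic culture (37 C, humidified, 5% CO2) at 2.5% hematocrit and 0.3% starting parasitemia, compounds were tested; SYBR Green I in detergent lysis buffer stained parasite DNA overnight.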

[5] = test system: CP215; assay: as above; conditions: P. falciparum in erythrocytes, SYBR Green DNA, 72 h; series mostly up to 12.8 µM
Summary of the method: as §1

[6] = test system: CP260; assay: as above; conditions: P. falciparum in erythrocytes, SYBR Green DNA, 72 h; series mostly up to 12.8 µM
Summary of the method: as §1

[7] = test system: CP266; assay: as above; conditions: P. falciparum in erythrocytes, SYBR Green DNA, 72 h; series mostly up to 12.8 µM
Summary of the method: as §1

[8] = test system: CP269; assay: as above; conditions: P. falciparum in erythrocytes, SYBR Green DNA, 72 h; series mostly up to 12.8 µM
Summary of the method: as §1

[9] = test system: CP297; assay: as above; conditions: P. falciparum in erythrocytes, SYBR Green DNA, 72 h; series mostly up to 12.8 µM
Summary of the method: as §1

[10] = test system: CP315; assay: as above; conditions: P. falciparum in erythrocytes, SYBR Green DNA, 72 h; series mostly up to 12.8 µM
Summary of the method: as §1

[11] = test system: CP335; assay: as above; conditions: P. falciparum in erythrocytes, SYBR Green DNA, 72 h; series mostly up to 12.8 µM
Summary of the method: as §1

[12] = test system: GB4; assay: as above; conditions: P. falciparum in erythrocytes, SYBR Green DNA, 72 h; series mostly up to 12.8 µM
Summary of the method: as §1

[13] = test system: P94_40; assay: as above; conditions: P. falciparum in erythrocytes, SYBR Green DNA, 72 h; series mostly up to 12.8 µM
Summary of the method: as §1

[14] = test system: PC26; assay: as above; conditions: P. falciparum in erythrocytes, SYBR Green DNA, 72 h; series mostly up to 12.8 µM
Summary of the method: as §1

[15] = target: Cytochrome P450 3A4 (Homo sapiens) (UniProt P08684); assay: qHTS Assay for Inhibitors and Substrates of Cytochrome P450 3A4 (AID 884); also: nearly all actives have a fitted effect of over 50% in size
Cytochrome P450 3A4 (Homo sapiens), sequence (P08684 whole entry, looked up): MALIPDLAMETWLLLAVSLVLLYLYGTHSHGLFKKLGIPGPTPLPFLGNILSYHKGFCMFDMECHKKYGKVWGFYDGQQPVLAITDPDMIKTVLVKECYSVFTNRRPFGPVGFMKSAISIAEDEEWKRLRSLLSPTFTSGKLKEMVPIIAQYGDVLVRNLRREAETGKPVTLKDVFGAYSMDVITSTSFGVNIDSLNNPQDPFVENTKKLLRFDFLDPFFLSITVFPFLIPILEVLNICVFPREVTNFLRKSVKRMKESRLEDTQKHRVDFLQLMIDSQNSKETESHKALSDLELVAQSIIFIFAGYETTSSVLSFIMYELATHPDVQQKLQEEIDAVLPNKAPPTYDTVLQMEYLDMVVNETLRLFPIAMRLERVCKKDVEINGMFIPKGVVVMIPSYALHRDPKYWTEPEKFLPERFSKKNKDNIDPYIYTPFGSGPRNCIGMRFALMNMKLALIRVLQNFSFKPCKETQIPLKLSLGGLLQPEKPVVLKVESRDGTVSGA
Summary of the method: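 Luminescent readout of luciferin produced by CYP3A4 (20 nM) dealkylation of Luciferin-PPXE, 25 uM (its KM). NADPH-driven reaction ran 60 min at RT after 10 min compound preincubation; data scaled to 57 uM ketoconazole as 100% inhibition.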

[16] = test system: W2; assay: qHTS profiling for inhibitors of Plasmodium falciparum proliferation (AID 504749); also: nearly all actives have a fitted effect of over 60% in size; also: potency is read from the fitted curve at half-maximal effect; conditions: P. falciparum in erythrocytes, SYBR Green DNA, 72 h; series mostly up to 12.8 µM
Summary of the method: as §1

[17] = target: Cytochrome P450 3A4 (Homo sapiens) (UniProt P08684); assay: qHTS Assay for Activators of Cytochrome P450 3A4 (AID 885); also: nearly all actives have a fitted effect of over 65% in size
Summary of the method: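 Human CYP3A4 dealkylates Luciferin-PPXE to luciferin, which luciferase detection converts to light. Substrate was at its KM (25uM), buffer 200mM KPO4, reaction 60 min at RT.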

[18] = test system: 7G8; assay: qHTS profiling for inhibitors of Plasmodium falciparum proliferation (AID 504749); also: nearly all actives have a fitted effect of over 60% in size; also: potency is read from the fitted curve at half-maximal effect; conditions: P. falciparum in erythrocytes, SYBR Green DNA, 72 h; series mostly up to 12.8 µM
Summary of the method: as §1

[19] = target: Cytochrome P450 2C9 (Homo sapiens) (UniProt P11712); assay: qHTS Assay for Inhibitors and Substrates of Cytochrome P450 2C9 (AID 883); also: nearly all actives have a fitted effect of over 60% in size
Cytochrome P450 2C9 (Homo sapiens), sequence (P11712 whole entry, looked up): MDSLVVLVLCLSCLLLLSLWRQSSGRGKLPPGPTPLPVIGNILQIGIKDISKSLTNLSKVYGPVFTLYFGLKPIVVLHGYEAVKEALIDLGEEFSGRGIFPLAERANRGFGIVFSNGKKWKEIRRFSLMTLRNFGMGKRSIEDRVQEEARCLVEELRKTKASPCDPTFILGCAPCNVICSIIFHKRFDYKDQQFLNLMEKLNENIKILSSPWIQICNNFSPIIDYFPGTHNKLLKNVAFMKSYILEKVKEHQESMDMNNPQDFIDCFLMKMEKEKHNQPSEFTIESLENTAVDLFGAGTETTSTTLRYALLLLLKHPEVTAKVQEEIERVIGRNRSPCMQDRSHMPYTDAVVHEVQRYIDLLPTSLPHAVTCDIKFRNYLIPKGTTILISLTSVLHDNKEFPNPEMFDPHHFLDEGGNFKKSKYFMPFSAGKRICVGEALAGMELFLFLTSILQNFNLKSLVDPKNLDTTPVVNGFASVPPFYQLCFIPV
Summary of the method: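 Turnover of Luciferin-H (100uM, KM) by 10nM human CYP2C9 was measured over 60 min at 37C with NADPH regeneration; inhibitors and some substrates reduce luminescence. Data normalized to sulphaphenazole 57uM.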

[20] = target: Cytochrome P450 2C19 (Homo sapiens) (UniProt P33261); assay: qHTS Assay for Inhibitors and Substrates of Cytochrome P450 2C19 (AID 899); also: nearly all actives have a fitted effect of over 60% in size
Cytochrome P450 2C19 (Homo sapiens), sequence (P33261 whole entry, looked up): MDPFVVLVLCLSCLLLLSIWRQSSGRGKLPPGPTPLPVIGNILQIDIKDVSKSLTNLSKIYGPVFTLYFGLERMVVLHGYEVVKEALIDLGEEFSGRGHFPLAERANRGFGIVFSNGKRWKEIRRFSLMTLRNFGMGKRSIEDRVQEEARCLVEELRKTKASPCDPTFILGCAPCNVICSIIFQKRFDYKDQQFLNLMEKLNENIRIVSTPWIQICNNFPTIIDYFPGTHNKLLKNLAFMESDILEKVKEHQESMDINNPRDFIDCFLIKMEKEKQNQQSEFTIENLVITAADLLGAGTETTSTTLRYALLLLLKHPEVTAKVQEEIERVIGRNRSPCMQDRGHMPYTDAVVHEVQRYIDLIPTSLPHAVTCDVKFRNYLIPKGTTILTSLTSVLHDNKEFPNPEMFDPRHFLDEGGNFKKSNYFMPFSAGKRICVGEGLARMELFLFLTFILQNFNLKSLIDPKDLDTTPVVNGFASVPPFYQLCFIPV
Summary of the method: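 Reactions contain 5nM enzyme, 10uM Luciferin-H EGE (KM) and 50mM KPO4; compound preincubates 10 min at 37C, NADPH regeneration starts turnover for 60 min. Luminescence after detection reagent gives activity.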

SMILES: O=C(Nc1ccccc1)OC[C@H](CN1CCCCC1)OC(=O)Nc1ccccc1
- Potency [1]: 0.398 µM (active)
- outcome [2]: inactive
- Potency [3]: inactive
- Potency [4]: inactive
- Potency [5]: inactive
- Potency [6]: inactive
- Potency [7]: inactive
- Potency [8]: inactive
- Potency [9]: inactive
- Potency [10]: inactive
- Potency [11]: inactive
- Potency [12]: inactive
- Potency [13]: inactive
- Potency [14]: inactive

SMILES: CC(=O)O[C@]1(C(C)=O)CC[C@@H]2[C@@H]3C=C(C)C4=CC(=O)CC[C@@]4(C)[C@H]3CC[C@]21C
- Potency [15]: inactive
- outcome [2]: inactive
- Potency [3]: inactive
- Potency [4]: inactive
- Potency [5]: inactive
- Potency [6]: inactive
- Potency [7]: inactive
- Potency [8]: inactive
- Potency [9]: inactive
- Potency [10]: inactive
- Potency [11]: inactive
- Potency [12]: inactive
- Potency [13]: inactive
- Potency [16]: inactive

SMILES: CC(=O)[C@@]1(O)CC[C@H]2[C@H]3C[C@@H](C)C4=CC(=O)C=C[C@]4(C)[C@@]3(F)[C@@H](O)C[C@]21C
- Potency [17]: inactive
- outcome [2]: inactive
- Potency [3]: inactive
- Potency [4]: inactive
- Potency [5]: inactive
- Potency [6]: inactive
- Potency [8]: inactive
- Potency [9]: inactive
- Potency [10]: inactive
- Potency [11]: inactive
- Potency [12]: inactive
- Potency [13]: inactive

SMILES: CC1(C)O[C@@H]2C[C@H]3[C@H]4C[C@H](F)C5=CC(=O)CC[C@]5(C)[C@@H]4[C@H](O)C[C@]3(C)[C@]2(C(=O)CO)O1
- outcome [2]: inactive
- Potency [3]: inactive
- Potency [4]: inactive
- Potency [6]: inactive
- Potency [7]: inactive
- Potency [8]: inactive
- Potency [9]: inactive
- Potency [10]: inactive
- Potency [11]: inactive
- Potency [12]: inactive
- Potency [13]: inactive
- Potency [14]: inactive
- Potency [16]: inactive

SMILES: CC[C@@H]1OC(=O)[C@H](C)[C@H](O[C@@H]2C[C@](C)(OC)[C@H](O)[C@H](C)O2)[C@H](C)[C@H](O[C@@H]2O[C@@H](C)C[C@@H](N(C)C)[C@@H]2O)[C@](C)(O)C[C@H](C)C(=NOCOCCOC)[C@H](C)[C@H](O)[C@]1(C)O
- Potency [17]: inactive
- Potency [3]: inactive
- Potency [18]: inactive
- Potency [11]: inactive
- Potency [12]: inactive
- Potency [13]: inactive
- Potency [14]: inactive

SMILES: COc1cc(N)c(Cl)cc1C(=O)N[C@H]1CCN(CCCOc2ccc(F)cc2)C[C@H]1OC
- outcome [19]: inactive
- outcome [20]: inactive
- outcome [2]: inactive
- Potency [18]: 5.01 µM (active)
- Potency [5]: inactive
- Potency [6]: 3.16 µM (active)
- Potency [7]: inactive
- Potency [9]: inactive
- Potency [10]: inactive
- Potency [13]: 3.16 µM (active)
- Potency [16]: 5.1 µM (active)

SMILES: CC(C)(C)NC[C@H](O)COc1cccc2c1CCC(=O)N2
- outcome [2]: inactive
- Potency [18]: inactive
- Potency [4]: inactive
- Potency [5]: inactive
- Potency [6]: inactive
- Potency [7]: inactive
- Potency [8]: inactive
- Potency [9]: inactive
- Potency [10]: inactive
- Potency [12]: inactive
- Potency [13]: inactive
- Potency [14]: inactive
- Potency [16]: inactive

SMILES: CN1C(=O)C[C@H](c2ccccc2)C1=O
- outcome [2]: inactive
- Potency [18]: inactive
- Potency [4]: inactive
- Potency [5]: inactive
- Potency [6]: inactive
- Potency [7]: inactive
- Potency [8]: inactive
- Potency [9]: inactive
- Potency [10]: inactive
- Potency [11]: inactive
- Potency [12]: inactive
- Potency [13]: inactive
- Potency [14]: inactive
- Potency [16]: inactive

SMILES: CO[C@]1(NC(=O)C2SC(=C(C(N)=O)C(=O)O)S2)C(=O)N2C(C(=O)O)=C(CSc3nnnn3C)CS[C@H]21 (stereo partly specified)
- outcome [2]: inactive
- Potency [3]: inactive
- Potency [18]: inactive
- Potency [4]: inactive
- Potency [5]: inactive
- Potency [6]: inactive
- Potency [7]: inactive
- Potency [8]: inactive
- Potency [9]: inactive
- Potency [10]: inactive
- Potency [12]: inactive
- Potency [13]: inactive
- Potency [14]: inactive
- Potency [16]: inactive

SMILES: C[N+]12CCC(CC1)[C@@H](OC(=O)C(O)(c1ccccc1)c1ccccc1)C2
- outcome [2]: inactive
- Potency [3]: inactive
- Potency [18]: inactive
- Potency [6]: inactive
- Potency [7]: inactive
- Potency [8]: inactive
- Potency [9]: inactive
- Potency [11]: inactive
- Potency [13]: inactive
- Potency [16]: inactive

SMILES: C=CCN1C(=CCO)[C@H]2C[C@H]3[C@@H]1CC[C@@]31c3ccccc3N3C=C4[C@@H]5N(/C=C/2[C@H]31)c1ccccc1[C@]51CC[C@H]2[C@H]1C[C@@H]4/C(=C/CO)N2CC=C
- outcome [2]: inactive
- Potency [3]: inactive
- Potency [18]: inactive
- Potency [4]: inactive
- Potency [5]: inactive
- Potency [6]: inactive
- Potency [7]: inactive
- Potency [8]: inactive
- Potency [9]: inactive
- Potency [10]: inactive
- Potency [12]: inactive
- Potency [13]: inactive
- Potency [14]: inactive
- Potency [16]: inactive

SMILES: COc1ccc([C@@H]2CC(=O)c3c(O)cc(O[C@H]4O[C@@H](CO[C@H]5O[C@@H](C)[C@@H](O)[C@@H](O)[C@@H]5O)[C@@H](O)[C@@H](O)[C@@H]4O)cc3O2)cc1O
- Potency [3]: inactive
- Potency [18]: inactive
- Potency [4]: inactive
- Potency [5]: inactive
- Potency [6]: inactive
- Potency [7]: inactive
- Potency [8]: inactive
- Potency [9]: inactive
- Potency [10]: inactive
- Potency [12]: inactive
- Potency [13]: inactive
- Potency [14]: inactive
- Potency [16]: inactive

SMILES: CNC[C@H](O)c1ccc(OC(=O)C(C)(C)C)c(OC(=O)C(C)(C)C)c1
- outcome [2]: inactive
- Potency [4]: inactive
- Potency [6]: inactive
- Potency [7]: inactive
- Potency [9]: inactive
- Potency [11]: inactive
- Potency [13]: inactive
